PubChem BioAssay (NCI)
The panel holds about 83,000 compounds, 20% with a hit somewhere; the sample as a whole holds those more often.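 For each line, cells grew in 96-well plates with the test compound present at a single concentration for 48 hours.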 Activity calls are given as the source filed them.

What follows are compounds tested on UACC-62 melanoma (assay: NCI-60 one-dose screen, 48 h (100 = growth as untreated, 0 = no growth, -100 = all killed)). Conditions: 10 µM unless noted.
Description: Growth inhibition of the UACC-62 human tumor cell line is measured as a screen for anti-cancer activity. Cells are grown in 96 well plates and exposed to the test compound for 48 hours. Compounds are tested at a single concentration, which is 10^-5 M for most compounds. The reported endpoint is percent growth (GI% or GIPRCNT), where numbers from 0 - 100% represent growth inhibition, and numbers from -100% - 0 represent cell death. For example, a value of 40 represents 60% growth inhibition. A value of 0 means no net growth occurred over the course of the experiment. A value of -40 indicates 40% of cells at the beginning of the experiment died by the end of the experiment. A value of -100 means all cells are dead at the end of the experiment.
NCI-60 Human Tumor Cell Lines Screen was performed using the standard one-dose NCI protocol, which is described in more detail at https://dtp.cancer.gov/discovery_development/nci-60/default.htm.
Compounds with GIPRCNT values below 10 were considered active. Activity score was based on GIPRCNT using the following formula: […]
Score is 0 for GIPRCNT values of 100 or above, 50 for GIPRCNT values of 0, and 100 for GIPRCNT values of -100.

Row | SMILES | growth
1 | CCOc1ccc(-n2c(-c3cc(OC)c(OC)c(OC)c3)nnc2-c2ccc(OC)cc2N)cc1 | 66.7% (inactive)
2 | O=c1c(-c2ccc3c(c2)OCO3)coc2c(CO)c(O)ccc12 | -53.1% (active)
3 | S=c1ssnc1-c1ccccn1 | 34.5% (inactive)
4 | CN1CCN(C(=O)/C=C/c2ccc([N+](=O)[O-])o2)CC1 | 69.9% (inactive)
5 | Fc1cccc(F)c1C#Cc1ccc2cccnc2c1 | 71.3% (inactive)
6 | CN(C)c1ccc(/C=c2\s/c(=C\C(=O)C(C)(C)C)[nH]c2=O)cc1 | 95.3% (inactive)
7 | O=C(NC(=S)Nc1ccc(Cl)cc1)c1ccccc1 | 85.5% (inactive)
8 | CC(C)(C)C(=O)Nc1nc2c(s1)CCc1ccn(S(=O)(=O)c3ccccc3)c1-2 | 77.2% (inactive)
9 | Cc1cccc(Cc2cnc(NC(=O)CCc3ccc(C)o3)s2)c1 | 21.6% (inactive)
10 | Cc1ccc[n+](CC(=O)c2cccc3ccccc23)c1 | 111% (inactive)
11 | COc1ccc(-c2cnc(-c3ccc(F)cc3)[nH]2)cc1 | 82.2% (inactive)
12 | CCCCCCCCCCCCCCCCCCNCc1ccc(Cl)cc1 | -46.7% (active)
13 | NC(CCCC(N)C(=O)c1ccccc1)C(=O)O (stereo not given) | 99.9% (inactive)
14 | CCCC(=O)Oc1ccc(/C(=C(\C)c2ccc(Cl)cc2)c2ccc(OCCN(CC)CC)cc2)cc1 | -42.2% (active)
15 | COc1cc(/C=C/C(=O)c2c(C)n([O-])c3cc(C)c(C)cc3[n+]2=O)cc(OC)c1OC | 64% (inactive)
16 | COc1cc(/C=C/C(=O)N2CCC=CC2=O)cc(OC)c1OC | 40.8% (inactive)
17 | CN1CCN(CC(=O)N(C)c2ccc(N=C(c3ccccc3)c3c(O)[nH]c4ccc(C#N)cc34)cc2)CC1 | 68.1% (inactive)
18 | CCCCOc1nc2ccc(Cl)cc2cc1/C=C/C(=O)/C=C/c1ccc(Cl)cc1 | 67.5% (inactive)
19 | CCN(CC)CC(=O)Nc1c(C)cccc1C | 105% (inactive)
20 | Nc1ncnc2c1c(-c1ccc(Oc3ccccc3)cc1)nn2C[C@@H]1SSC[C@H]1O | -70.4% (active)

Row | SMILES | growth
21 | CC(C)(C)NC(C1=CC(C)(C)c2ccccc2C1=O)c1ccccc1 (stereo not given) | -23.5% (active)
22 | COc1cccc(/C=N/C(=S)NC2(C)C3CCC(C3)C2(C)C)c1O (stereo not given) | 94.5% (inactive)
23 | O=C(NCCNc1nccc(-c2c(-c3cccc(O)c3)nc3sccn23)n1)c1cc(N2CCOCC2)cc(C(F)(F)F)c1 | 8.5% (active)
24 | Cc1cc2c(cc1C)N(C(=O)CCl)CCN2C(=O)CCl | -43.1% (active)
25 | O=C(Nc1ccc(-n2ccc3c(NC(=O)c4ccccc4)nccc32)cc1)c1ccc(Cl)c(C(F)(F)F)c1 | 40.6% (inactive)
26 | Nc1nccc2c1ccn2-c1ccc(NC(=O)Nc2cccc(C(F)(F)F)c2)cc1 | 91.1% (inactive)
27 | COC(=O)c1ccc(NC(N)=NCC(C)(C)COc2ccc(C(F)(F)F)cc2)nc1 | 65.5% (inactive)
28 | CCCCn1c(-c2cccc(OC)c2)nc2cc(OC)c(OC)cc2c1=O | 83.6% (inactive)
29 | Nc1ncnc2c1ncn2C1OC(COC(c2ccccc2)(c2ccccc2)c2ccccc2)C(O)C1O (stereo not given) | 95.6% (inactive)
30 | COc1ccc(-c2nn(-c3ccc(NC(=O)c4cc(Cl)cc(Cl)c4)cc3)cc2-c2ccncc2)cc1Cl | 63.5% (inactive)
31 | O=C(c1ccccc1)[C@H]1[C@@H]2CCCN2[C@]2(C(=O)Nc3ccc(F)cc32)[C@]12C(=O)Nc1ccccc12 | 70.7% (inactive)
32 | Nc1n[nH]c2cccc(C#Cc3cccc(NC(=O)c4cccc(C(F)(F)F)c4)c3)c12 | 26.1% (inactive)
33 | COc1ccc(C(=O)NC(=O)Nc2ccc3c(c2)NC(=O)/C3=C\c2[nH]c(C)c(C(=O)O)c2C)c(F)c1 | 38.3% (inactive)
34 | O=C(O)c1ccc(-n2cc(/C=N/Nc3ccccc3F)c(-c3ccc(O)cc3)n2)cc1 | 46.5% (inactive)
35 | COc1ccc2c(c1)OC(N(C(C)=O)C(C)=O)=C(C#N)C2c1ccc(F)cc1 (stereo not given) | 34.5% (inactive)
36 | COc1cc(-c2nc3sc(C)cn3c2/C=C2\C(=O)Nc3ccccc32)c(Br)c(OC)c1OC | 52.8% (inactive)
37 | O=C(Nc1cccc(-n2ccc3c(NC(=O)c4ccccc4)ncnc32)c1)Nc1ccc(Cl)c(C(F)(F)F)c1 | 39.5% (inactive)
38 | Cc1cn([C@]2(CF)O[C@H](CO)C2C)c(=O)[nH]c1=O (stereo not given in full) | 122% (inactive)
39 | CCN(CC)CCC(C(=O)O)(c1ccccc1)c1ccccc1 | 97.9% (inactive)
40 | O=c1[nH]ccc2nc(N3CCC(O)CC3)nc(Nc3cccc(C(F)(F)F)c3)c12 | 32% (inactive)
